Values quoted from earlier work in PubChem BioAssay AID977608.
The whole screen tested about 4,300 compounds, of which about 4,300 (100%) were called active. Cut-off not given; nearly all actives show IC50 up to about 1400 µM. The set was probably picked from earlier hits. Some of the results follow. Starred links: 1 amine or outer side, 2 acyl side, 3 side chain; linkers in the order of their positions; H or OH if unused. Non-standard residues stand in square brackets, D forms with d. Residues, ends and D or L forms follow the SMILES beside them. X1 = O=C([C@H](Cc1ccc(C(F)(F)[P+](O)(O)O)cc1)N[*:1])[*:2]

Assay: literature IC50 values for PDB complexes, PDB-derived complexes (AID 977608)
Settings: PDB protein-ligand complexes

H-AAAAAAA-OH
IC50 (protein: Insulin-degrading enzyme(IDE), PDB entry 2jbu): 400 µM (active)

COc1ccc2c(c1)C1=NN(C(=O)CO)[C@H](c3ccc(OC(F)(F)F)c(F)c3)[C@@H]1CC2
IC50 (protein: Receptor-interacting serine/threonine-protein kinase 1 (C34A, C127A, C233A, C240A mutation), PDB entry 4iti): 0.44 µM (active)

O=C(O)/C(S)=C/c1c(Cl)ccc(Cl)c1Cl
IC50 (protein: Beta-lactamase 2 BcII MBL, PDB entry 4tyt): 0.02 µM (active)

CC(C)C[C@H](C[P+](O)(O)[C@@H](N)CCc1ccccc1)C(=O)N[C@@H](Cc1c[nH]c2ccccc12)C(N)=O
IC50 (protein: Endoplasmic reticulum aminopeptidase 2, PDB entry 4jbs): 0.011 µM (active)

O=C1NCc2ccc(Cl)cc21
IC50 (protein: Chymase, PDB entry 4k5z): 1000 µM (active)

O=C(c1ccc(O)cc1)N1CCOCC1
IC50 (protein: Heat shock protein HSP 90-alpha, PDB entry 4egh): 550 µM (active)

N=Cc1ncc(C(=O)NCc2ccccc2)cn1
IC50 (protein: Protease AVP2, PDB entry 4pid): 24 µM (active)

Nc1nonc1C(=O)c1cccc(OCc2nc3ccccc3[nH]2)c1
IC50 (protein: Adenylate cyclase type 10 hsolAC, PDB entry 4oya): 0.36 µM (active)

Nc1nonc1C(=O)c1ccccc1
IC50 (protein: Adenylate cyclase type 10 hsolAC, PDB entry 4oyi): 19 µM (active)

CCOC(=O)COc1cccc(C(=O)c2nonc2N)c1
IC50 (protein: Adenylate cyclase type 10 hsolAC, PDB entry 4oyb): 1.6 µM (active)

COc1cccc(C(=O)c2nonc2N)c1
IC50 (protein: Adenylate cyclase type 10 hsolAC, PDB entry 4oym): 11 µM (active)

CCCCn1cc[n+](CC(O)([P+](O)(O)O)[P+](O)(O)O)c1
IC50 (protein: Farnesyl pyrophosphate synthase, PDB entry 4ga3): 0.03 µM (active)

CCCCCCCCCCCCCCCn1cc[n+](CC([P+](O)(O)O)[P+](O)(O)O)c1
IC50 (protein: Squalene synthase, HsSQS, PDB entry 3wcl): 0.26 µM (active) | IC50 (protein: Squalene synthase, TcSQS, PDB entry 3wcg): 0.14 µM (active)

CCCCCCCCCCCCCCCn1cc[n+](CC(O)([P+](O)(O)O)[P+](O)(O)O)c1
IC50 (protein: Squalene synthase, HsSQS, PDB entry 3wci): 0.27 µM (active)

FC(F)(F)c1ccc(CNc2ccc(Cc3c[nH]c4ncccc34)cn2)cc1
IC50 (protein: Mast/stem cell growth factor receptor Kit, PDB entry 4hvs): 0.016 µM (active)

COc1cnc2[nH]cc(Cc3ccc(NCc4ccc(C(F)(F)F)cc4)nc3)c2c1
IC50 (protein: Macrophage colony-stimulating factor 1 receptor (C667T, C830S, C907T mutation), PDB entry 4hw7): 0.062 µM (active)

S=CNc1ccc2oc(C3=NCCN3)cc2c1
IC50 (protein: Chitinase A(W275G mutant), PDB entry 3as3): 160 µM (active)

CC(C)C[C@H]1NC(=O)[C@@H](Cc2c[nH]c3ccccc23)NC(=O)[C@@H](CCC(N)=O)NC(=O)[C@@H](Cc2c[nH]c3ccccc23)NC(=O)[C@@H](CCC(=O)O)NC(=O)[C@H]2CCCN2C(=O)[C@@H](CO)NC(=O)[C@@H](CCC(=O)O)NC(=O)[C@H](NC(=O)[C@@H](C)NC(=O)CNC(=O)[C@H](N)CCCCN)CSSC[C@H](C(=O)N[C@H](C)C(=O)N[C@H](C)C(=O)O)NC1=O
IC50 (protein: gp41 N-peptide, PDB entry 2r3c): 2.2 µM (active)

CC(=O)NCC(=O)N[C@H](C)C(=O)N[C@@H]1CSSC[C@H](C(=O)N[C@H](C)C(=O)N[C@H](C)C(=O)O)NC(=O)[C@@H](CC(C)C)NC(=O)[C@@H](Cc2c[nH]c3ccccc23)NC(=O)[C@@H](C)NC(=O)[C@@H](Cc2c[nH]c3ccccc23)NC(=O)[C@@H](CCC(=O)O)NC(=O)[C@@H](CCCNC(N)N)NC(=O)[C@@H](Cc2cnc[nH]2)NC(=O)[C@@H](CCCNC(N)N)NC(=O)[C@@H](C)NC(=O)[C@@H](CCC(=O)O)NC1=O
IC50 (protein: IQN17, PDB entry 1czq): 29 µM (active)

C[C@@H]1NC(=O)[C@@H]2CSSC[C@H](NC(=O)CN)C(=O)N[C@@H](CSSC[C@@H](C(N)=O)NC(=O)[C@H](CCCNC(N)N)NC(=O)[C@H](Cc3c[nH]c4ccccc34)NC1=O)C(=O)N[C@@H](CO)C(=O)N[C@@H](CC(=O)O)C(=O)N1CCC[C@H]1C(=O)N[C@@H](CCCNC(N)N)C(=O)N2
IC50 (protein: nicotinic acetylcholine receptor homolog AChBP, PDB entry 2c9t): 0.033 µM (active)

Cc1c(C(=O)O)cccc1-c1nc2nc(N)nc(OCC3CCCCC3)c2[nH]1
IC50 (protein: CYCLIN-DEPENDENT KINASE 2, CDK2, PDB entry 4cfu): 100 µM (active)

CNC(=O)NC(N)NCCC[C@H](NC(=O)Cn1nncc1CO/N=C/c1ccnc2ccccc12)C(=O)N(Cc1ccccc1)Cc1ccccc1 (stereo not given in full)
IC50 (protein: Chitinase B, PDB entry 3wd1): 0.022 µM (active)

CNC(=O)NC(N)NCCC[C@H](NC(=O)CN=[N+]=[N-])C(=O)N(Cc1ccccc1)Cc1ccccc1 (stereo not given in full)
IC50 (protein: Chitinase B, PDB entry 3wd2): 0.58 µM (active)

H-DVFYPYPYASGS-OH
IC50 (protein: concanavalin A(ConA), PDB entry 1jyi): 100 µM (active)

C[C@H](NC(=O)[C@@H](N)CCC(=O)O)C(=O)N[C@@H](CCC(N)=O)C(=O)N[C@@H](Cc1ccc(C(F)(F)[P+](O)(O)O)cc1)C(=O)N[C@@H](CCC(N)=O)C(=O)N1CCC[C@H]1C(=O)O (H-EAQ[X1]QP-OH)
IC50 (protein: TYROSINE-PROTEIN PHOSPHATASE NON-RECEPTOR TYPE 1, PTP1B, PDB entry 3zmq): 0.36 µM (active)

H-SIGKAFKILGYPD-OH
IC50 (protein: G Protein Beta:Gamma Heterodimer, PDB entry 1xhm): 0.47 µM (active)

CC(C)C[C@H](NC(=O)[C@H](CCCCN)NC(=O)[C@H](CCC(=O)O)NC(=O)[C@H](Cc1ccc(O)cc1)NC(=O)[C@H](C)NC(=O)[C@@H]1CCCN1C(=O)[C@@H]1CCCN1C(=O)[C@H](C)N)C(=O)N[C@@H](CO[P+](O)(O)O)C(=O)N[C@@H](C)C(=O)N[C@@H](CCC(=O)O)C(=O)N[C@@H](CCC(N)=O)C(=O)N[C@@H](CO)C(=O)N1CCC[C@H]1C(=O)N1CCC[C@H]1C(=O)O
IC50 (protein: MHC class II molecule HLA-DR1, PDB entry 3l6f): 0.102 µM (active)

CC(C)C[C@H](NC(=O)CNC(=O)[C@@H](NC(=O)[C@@H](NC(=O)[C@H](C)NC(=O)[C@@H]1CCCN1C(=O)[C@@H](N)CC(C)C)C(C)C)C(C)C)C(=O)N[C@@H](CO)C(=O)N1CCC[C@H]1C(=O)NCC(=O)N[C@@H](CCC(=O)O)C(=O)N[C@@H](CCC(N)=O)C(=O)N[C@@H](CCC(=O)O)C(=O)N[C@@H](Cc1ccc(O)cc1)C(=O)O
IC50 (protein: HLA-B*3501, PDB entry 1xh3): 3.1 µM (active)

C[C@H](N)C(=O)N[C@@H](Cc1ccc(C(F)(F)[P+](O)(O)O)cc1)C(=O)N[C@@H](C)C(=O)O
IC50 (protein: TYROSINE-PROTEIN PHOSPHATASE NON-RECEPTOR TYPE 1, PTP1B, PDB entry 3zmp): 2.13 µM (active)
